# Screening data: PubChem, National Center for Advancing Translational Sciences (NCATS)
# DT40 TDP1 no CPT: qHTS for Inhibitors of human tyrosyl-DNA phosphodiesterase 1 (TDP1): qHTS in cells in absence of CPT; Potency, µM (top dose mostly 46.2 µM), hits mostly inhibitors; DT40 Tdp1-/- hTDP1 cells, no CPT, ATP luminescence, 48 h; 420,000 compounds, 15% hits; AID 686978, 2013; note: nearly all actives have a fitted effect of over 55% in size
#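 Readout: luminescence from CellTiter-Glo after 30 min in the dark at RT. Cells: DT40 Tdp1-/- with stable hTDP1, 400/well. Exposure: compounds alone, ≥48 hr, 37 °C.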
# IL1B secr inh: inflammasome signaling inhibition, IL-1 beta readout | THP-1 LPS/ATP IL-1B secretion, AlphaLISA, 16 h; hits give low values | activity change, % at 57.5 µM | 360,000 compounds, 4.7% hits | AID 743279; in the data active = activity change below about -50%; inconclusive = mostly about -30% to -49%
#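 Secreted IL-1B measured by AlphaLISA bead assay after 16 h compound exposure of THP-1 cells; compounds (final up to 57.5 uM) added 1 h before LPS (250 ng/mL) and ATP (1.25 mM) stimulation; lower signal means less secretion.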
# HT1080-NT tox: kills 2HG-producing HT-1080-NT fibrosarcoma cells; Potency, µM (highest dose often 46.1 µM), usual class: cytotoxic; HT-1080-NT fibrosarcoma viability, CellTiter-Glo ATP luminescence, 48 h; 360,000 compounds, 1.6% hits;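 note: NT is the 2HG producing partner of a matched IDH1 knockdown line; nearly all actives have a fitted effect of over 55% in size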
#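 Toxicity toward the 2HG-producing NT line was scored as %Activity, normalised to DMSO and no-cell wells, from CellTiter-Glo luminescence after 48 hours' treatment.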
# TDP1 cell CPT: growth inhibition of DT40 Tdp1-/-;hTDP1 cells with camptothecin (screen for TDP1 inhibitors) | chicken DT40 Tdp1-/-;hTDP1 cells + 20 nM CPT, ATP luminescence, 48 h | Potency, µM (doses to about 46.2 µM), hits mostly inhibitors | 420,000 compounds, 12% hits | AID 686979; note: nearly all actives have a fitted effect of over 55% in size
#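 Cell growth measured by CellTiter-Glo luminescence after a minimum 48 h, 37 C compound exposure with 20 nM CPT in Tdp1-knockout DT40 cells stably expressing hTDP1, seeded 400/well; qHTS titration format.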
# HT1080 IDH1KD tx: HT-1080 IDH1 knockdown cell toxicity (counter line) | Potency, µM (titrated, usually from 46.1 µM), most hits filed as cytotoxic | HT-1080 IDH1 knockdown viability, ATP luminescence, 48 h | 360,000 compounds, 2% hits
#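 Using the IDH1-knockdown HT-1080 line run in the same batch and compound series as the NT line, viability after 48 h at 37 °C was determined by CellTiter-Glo luminescence and expressed as % activity.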
# Hits are given with their value; – = inactive; ? = inconclusive; · = not tested or not shown. Rows were chosen to be rich in hits. Some 19% of all compounds tested hit in one or more screens of this group. Unless noted, calls come from the whole dose curve; as a rule, active = well fitted curve in the direction sought with a large enough effect; inconclusive = small, poorly fitted or top-dose-only effect, or another doubt; inactive = no such curve, though single readings can be large; an effect the other way counts as inactive or inconclusive.
SMILES,DT40 TDP1 no CPT,IL1B secr inh,HT1080-NT tox,TDP1 cell CPT,HT1080 IDH1KD tx
O=C(NCc1ccccc1)C1=C[C@H](c2csc3ccccc23)C[C@H](OCc2ccc(CO)cc2)O1,?,-52.2,?,?,–
CC(=O)Nc1cccc(-c2ccnc3c2CC(C(=O)NC(C)C)O3)c1 (stereo not given),?,–,–,–,–
O=C(Cc1ccccc1F)Nc1cc(S(=O)(=O)N2CCCC2)ccc1Cl,–,–,–,–,–
Fc1ccc(-c2cc(C(F)(F)F)nc(NCC3CCCO3)n2)cc1 (stereo not given),–,–,–,–,–
O=C(O)Cc1sc(Nc2cccc3ccccc23)nc1-c1ccc(Cl)cc1,–,–,12µM,–,–
COC(=O)[C@H]1[C@H]2C[C@@H]3c4[nH]c5ccccc5c4CCN3C[C@H]2C[C@@H](OC(=O)c2cc(OC)c(OC)c(OC)c2)[C@@H]1OC,15µM,·,·,1.1µM,·
O=[N+]([O-])c1c(N2CCN(CCO)CC2)nc2ccccn12,–,–,–,–,–
Cc1ccccc1OCC(=O)Nc1ccc(Cc2ccncc2)cc1,?,-77,–,?,–
CN(C)CCNc1ccc2ncn3c4ccc(O)cc4c(=O)c1c23,0.023µM,-104,?,0.052µM,21µM
CCCCNC(=O)CCn1c(=O)c2ccccc2n(Cc2ccc(Cl)cc2)c1=O,?,–,–,?,–
COc1ccc(-c2nnc(SCC(=O)N(C)C3CCS(=O)(=O)C3)n2CC(C)C)cc1 (stereo not given),–,–,–,–,–
CC(C)Oc1ccc(CNC(=O)c2cc3ccccn3n2)cc1,–,·,·,–,·
C/C(CC(=O)Nc1cccc(C(F)(F)F)c1)=N\NC(=O)C1CCCCC1,–,–,?,?,–
CC(C)c1nnc(NC(=O)c2ccc3c(c2)OCO3)s1,–,–,–,–,–
COc1ccc(CNC(=O)c2ccccc2NC(=O)C2=C(C)OCCS2)cc1,?,–,–,?,–
Cc1ccc(CSC2=NCCN2S(=O)(=O)c2ccc(C)cc2)cc1,?,–,–,23µM,–
Cc1cccc(-c2c3c(=O)n(C)c(=O)n(C)c3cn2-c2ccccc2O)c1,–,–,–,?,–
CS(=O)(=O)N(Cc1ccc(Cl)cc1)c1ccc(C(=O)N/N=C/c2cc3ccccc3nc2Cl)cc1,23.1µM,–,–,?,–
CC(C)c1ccc(NC(=O)CSC2=Nc3ccccc3C3=NC(CCC(=O)NCc4cccs4)C(=O)N23)cc1 (stereo not given),26µM,·,·,23µM,·
C[C@@H]1CCCCO[C@@H](CN(C)S(=O)(=O)c2cn(C)cn2)[C@@H](C)CN([C@H](C)CO)C(=O)c2cc(N(C)C)ccc2O1,–,–,–,–,–
Cc1ccccc1Cn1nc(C)c(NC(=O)c2sc3ccccc3c2Cl)c1C,20.6µM,–,–,?,?
Cc1[nH]nc(N=CC2=C(O)CC(C)(C)CC2=O)c1-c1ccccc1,16µM,–,–,?,–
C/C(=N\NC(=O)Cc1cccn1C)c1ccc2ccccc2c1,?,-61,–,?,–
COc1ccc(C(NC(=O)C2CCN(CCOc3ccc(Cl)cc3Cl)CC2)c2cccs2)cc1 (stereo not given),16.4µM,–,–,?,?
O=C(CCN1C(=O)/C(=C/c2ccccc2Cl)SC1=S)NCCc1ccc(O)cc1,9.2µM,?,–,?,–
SMILES,DT40 TDP1 no CPT,IL1B secr inh,HT1080-NT tox,TDP1 cell CPT,HT1080 IDH1KD tx
CCSc1nc(-c2ccco2)ccc1C#N,?,–,–,23µM,–
CC(C)Oc1ccc(C(=O)NC(Cc2c[nH]c3ccccc23)C(=O)NN)cc1 (stereo not given),–,?,–,–,–
Cc1ccc(C2=CC(c3ccc(N(C)C)cc3)n3nnnc3N2)cc1 (stereo not given),20.6µM,–,–,18.4µM,–
CCOC(=O)c1c(C)nc2c(c1C)/C(=N/O)CC(C)(C)C2,23.1µM,?,?,?,–
COC(=O)c1ccccc1NC(=O)CSc1nc2ccsc2c(=O)n1CCCCC(=O)O,–,–,–,–,–
CC(Oc1ccccc1F)C(=O)NCC1(N2CCOCC2)CCCCC1 (stereo not given),18µM,·,·,?,·
C=CCN1c2ccccc2Sc2cnccc21,18µM,?,–,?,–
COc1cc2c(c(OC)c1OC)-c1ccc(SC)c(=O)cc1C(NC=O)CC2 (stereo not given),0.164µM,–,0.0461µM,0.13µM,?
Cn1ccc2ccc(C3=CC(=O)C[C@H](c4ccc(F)cc4)C3)cc21,18µM,–,–,7.3µM,–
C[C@H](CO)N1C[C@H](C)[C@@H](CN(C)C(=O)CN2CCOCC2)Oc2ncc(-c3cncnc3)cc2C1=O,?,?,–,–,–
Cc1ccc(C(=O)NCCC(C)C)cc1NC(=O)c1nsc2ccccc12,?,·,·,16µM,·
Cc1onc(-c2ccccc2)c1C(=O)Nc1ccncc1,?,–,–,?,–
O=S(=O)(c1ccc2[nH]c3c(c2c1)CCCCC3)N1CCN(c2cccc(Cl)c2)CC1,11.6µM,·,·,18.4µM,·
COc1ccc(CNC(=O)c2ccc(CS(=O)(=O)c3ccccc3OC)o2)cc1,?,·,·,–,·
CCCc1nc2ccccc2c(C(=O)OC(C)C(=O)NCc2ccc3c(c2)OCO3)c1CC (stereo not given),18µM,?,–,29µM,–
CCOC(=O)CN1C(C(=O)c2ccccc2)=C(OC(=O)c2ccccc2)c2ccccc2S1(=O)=O,25.9µM,·,·,20.6µM,·
Clc1ccc(-c2cc3ccccc3[nH]2)cc1,–,–,–,–,–
COc1ccc(/C=N/NC2=NS(=O)(=O)c3ccccc32)cc1OC,–,–,–,–,?
Cn1c(=O)c2cc(C(=O)NCCCN3CCN(c4ccccc4F)CC3)sc2c2ccccc21,3.66µM,·,·,3.66µM,·
CCc1cc(C(=O)OC)c(NC(=O)CSc2nccn2C)s1,–,–,–,–,–
COC(=O)[C@]1(CC(C)C)N[C@H](c2ccc(-c3ccc(Cl)c(Cl)c3)cc2)[C@@H]2C(=O)N(C)C(=O)[C@@H]21,18µM,?,–,?,–
O=c1[nH]cnc2c1ncn2[C@@H]1O[C@H](COS(=O)(=O)O)[C@@H](O)[C@H]1O,?,–,–,3.66µM,–
COc1ccc(NC(=O)N(Cc2ccco2)C2CCN(C(C)=O)CC2)c(OC)c1,?,·,·,–,·
COc1cc2c(cc1OC)CN(C(=O)CSc1ccccc1C)CC2,?,-60,–,?,–
CCOc1cc2c(cc1OCC)C(CC(=O)OC)N(C(=O)Nc1cc(OC)ccc1OC)CC2 (stereo not given),15µM,·,·,21µM,·
SMILES,DT40 TDP1 no CPT,IL1B secr inh,HT1080-NT tox,TDP1 cell CPT,HT1080 IDH1KD tx
CCOc1ccc(S(=O)(=O)N2CCCC(C(=O)N3CCOCC3)C2)cc1Cl (stereo not given),?,–,–,?,–
NC(=O)CC(NC(=O)Cc1ccc(Cl)cc1)c1ccc(NCc2ccccc2)c([N+](=O)[O-])c1 (stereo not given),–,–,–,?,–
O=[N+]([O-])c1ccc2c(c1)Cc1cc(F)ccc1-2,?,–,?,–,–
Cc1nc(C)c(C(=O)NCc2nc(-c3cccc(NC(=O)c4ccccn4)c3)oc2C)s1,2.9µM,·,·,3.3µM,·
CC1(C)CSC(=NCc2ccccc2)N1C(=O)c1cccc([N+](=O)[O-])c1,–,–,–,–,–
Cc1nc2ccccc2n1Cc1ccc(Br)cc1,6.51µM,-63.4,–,5.8µM,?
CC(=O)OC1C=C[C@]2(C)C(CC(OC(C)=O)[C@@]3(C)C4=CC(=O)OC(c5ccoc5)[C@]4(C)CCC23)C1(C)C (stereo not given in full),21µM,·,·,?,·
COc1ccc2cc3cc(C(=O)NCCN4CCc5ccccc5C4)oc3nc2c1,?,–,–,?,?
